HT1080 IDH1KD tx – qHTS for induction of synthetic lethality in tumor cells producing 2HG: qHTS for the HT-1080-IDH1KD cell line | AID 686971, 2013 | HT-1080 IDH1 knockdown viability, ATP luminescence, 48 h | Potency, µM (series often up to 46.1 µM), for the others: top-dose activity, negative = toxicity, usual class: cytotoxic | 360,000 compounds, 2% hits;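 note: potency is the fitted concentration of half-maximal effect; 0% = DMSO wells and -100% = cell-free medium wells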
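After a 2 h attachment period, IDH1KD HT-1080 cells took pin-transferred compound for 48 h at 37 °C; ATP-based luminescence after 10 min room-temperature reagent incubation reported viability.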
HT1080NT lethal – qHTS for induction of synthetic lethality in tumor cells producing 2HG: qHTS for the HT-1080-NT fibrosarcoma cell line; HT-1080-NT fibrosarcoma viability, CellTiter-Glo ATP luminescence, 48 h; Potency, µM (highest dose often 46.1 µM), without a hit: at the top dose activity, negative = less viability, hits mostly cytotoxic; 360,000 compounds, 1.6% hits;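 note: NT is the 2HG producing partner of a matched IDH1 knockdown line; potency is the fitted concentration of half-maximal effect; 0% = DMSO-treated cells and -100% = media-only wells without cells; nearly all actives have a fitted effect of over 55% in size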
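Read-out is CellTiter-Glo luminescence after 10 minutes at room temperature, following 48 hours' compound treatment of HT-1080-NT cells (750 cells/well, RPMI, 5% FBS, 37 degrees C).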
TDP1 cell noCPT – qHTS for Inhibitors of human tyrosyl-DNA phosphodiesterase 1 (TDP1): qHTS in cells in absence of CPT; DT40 Tdp1-/- hTDP1 cells, no CPT, ATP luminescence, 48 h; Potency, µM (highest dose often 46.2 µM), inactives show at the highest dose activity change, negative = growth inhibition, most hits filed as inhibitors; 420,000 compounds, 15% hits; AID 686978, 2013; note: potency is the fitted concentration of half-maximal effect; nearly all actives have a fitted effect of over 55% in size
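Readout: luminescence from CellTiter-Glo after 30 min in the dark at RT. Cells: DT40 Tdp1-/- with stable hTDP1, 400/well. Exposure: compounds alone, ≥48 hr, 37 °C.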
IL-1B inflam inh – qHTS for Inhibitors of Inflammasome Signaling: IL-1-beta AlphaLISA Primary Screen; THP-1 LPS/ATP IL-1B secretion, AlphaLISA, 16 h; stronger effect = lower value; activity change, % at 57.5 µM; 360,000 compounds, 4.7% hits; AID 743279, 2014; in the data active = activity change below about -50%; inconclusive = mostly about -30% to -49%
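THP-1 cells pretreated 1 hr with compounds (up to 57.5 uM final), then stimulated with LPS (250 ng/mL final) plus ATP (1.25 mM final); secreted IL-1B measured by AlphaLISA after 16 hr, decreased signal indicating inhibition.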
DT40 TDP1 CPT – qHTS for Inhibitors of human tyrosyl-DNA phosphodiesterase 1 (TDP1): qHTS in cells in presence of CPT; Potency, µM (highest dose often 46.2 µM), for inactives: at the highest dose activity change, negative = growth inhibition, most hits filed as inhibitors; 420,000 compounds, 12% hits; AID 686979, 2013; chicken DT40 Tdp1-/-;hTDP1 cells + 20 nM CPT, ATP luminescence, 48 h; note: potency is the fitted concentration of half-maximal effect; nearly all actives have a fitted effect of over 55% in size
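Cell growth measured by CellTiter-Glo luminescence after a minimum 48 h, 37 C compound exposure with 20 nM CPT in Tdp1-knockout DT40 cells stably expressing hTDP1, seeded 400/well; qHTS titration format.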
* hit, by the source's call; u = inconclusive; x = no result shown; [ ] = dose if it differs, or a comment. Hits are enriched below; roughly 19% of the tested compounds scored in any of these assays. Unless noted, calls come from the whole dose curve; as a rule, active = well fitted curve in the direction sought with a large enough effect; inconclusive = small, poorly fitted or top-dose-only effect, or another doubt; inactive = no such curve, though single readings can be large; an effect the other way counts as inactive or inconclusive. Unless noted, % is set by controls: 0 for no effect and ±100 for the full control effect.

SMILES	HT1080 IDH1KD tx	HT1080NT lethal	TDP1 cell noCPT	IL-1B inflam inh	DT40 TDP1 CPT
CCc1ccc(C(=O)Nc2nc3ccccc3[nH]2)cc1	u	u	12µM*	0	18µM*
CCN(CC)CCOc1nnc(-c2ccc(C)cc2)c2ccccc12	-8%	-7%	15µM*	-57*	u
Cc1ccc(S(=O)(=O)c2nc(S(=O)(=O)c3ccccc3)sc2N2CCN(CCO)CC2)cc1	-8%	u	u	-68*	u
Clc1nssc1=Nc1nncs1	-10%	-1%	7.3µM*	-73*	5.8µM*
COc1ccccc1-c1nnc(NC(=O)CCS(=O)(=O)c2ccccc2)o1	-19%	u	18µM*	-81*	23µM*
COc1cc(-c2nc(C)c(C(C)=O)n2O)ccc1OCC(=O)Nc1ccc(Cl)cc1	-4%	-3%	u	-9	-6%
CCC(=O)Oc1c(Sc2ccc(Cl)cc2)c(C)nn1C(C)(C)C	x	x	-29%	x	u
Cc1ccc(Nc2ncnc(N)n2)cc1C	8%	6%	5%	-11	-14%
Cc1ccc(C)c(S(=O)(=O)N2CCC(c3nc4c(nnn4Cc4ccc5c(c4)OCCO5)c(=O)[nH]3)CC2)c1	u	-27%	u	u	u
COc1ccccc1Cc1c(-c2cccc(Cl)c2)nc2ccc(Cl)cn12	u	u	18µM*	2	23µM*
CCCCCN1C(C(=O)c2ccccc2)=C(NC(=O)c2ccc(OC)c(OC)c2)c2ccccc2S1(=O)=O	x	x	16µM*	x	21µM*
COc1ccc2c(c1)c(CC(=O)O)c(C)n2Cc1ccc(Cl)cc1	x	x	-4%	x	-11%
Cc1c(C(c2ccc(F)cc2)c2c(C)n(C)n(-c3ccccc3)c2=O)c(=O)n(-c2ccccc2)n1C	2%	5%	-20%	8	-13%
CC1CCCC/C1=N\NC(=S)Nc1cccnc1 (centres undefined)	7%	26%	0%	10	-7%
COc1ccc2ccc3c(c2c1)N=C[C@]1(O3)N(C)c2ccccc2C1(C)C	u	u	10µM*	-26	18µM*
NCCCNc1nc(N)c([N+](=O)[O-])c(NC2CCCCC2)n1	u	-27%	3.7µM*	-16	4.1µM*
COc1ccc2c(c1)OC[C@H]1[C@@H]2N2C(=O)CNC(=O)[C@@]2(C)[C@H]1c1ccccc1	-1%	0%	-19%	40	-24%
COC(=O)C1OC2(OC1C(=O)OC)c1ccccc1-c1ccccc12 (centres undefined)	6%	0%	-19%	0	15%
c1ccc(COn2c(-c3ccccc3)nc3c2CCc2nonc2-3)cc1	-16%	2%	26µM*	2	u
CCC(C)NC(=S)NNC(=O)c1ccc(C(C)(C)C)cc1 (centres undefined)	6%	0%	-6%	-16	-3%
Cc1ccccc1OCCCCc1c(C)n[nH]c1C	u	u	18µM*	-17	u
CC(C)Cc1nnc(NC(=O)C2CCCC2)s1	4%	-3%	-33%	4	2%
O=[N+]([O-])c1ccc(O)c(/C=N\N=C2c3ccccc3-c3ccccc32)c1	-7%	-17%	12µM*	-23	23µM*
COc1cc(NC(=O)CC(C)n2nc(C)cc2C)cc(OC)c1 (centres undefined)	x	x	-29%	x	-2%
CCNC(=O)C1(C)CCCN1C(=O)c1c(F)cccc1F (centres undefined)	8%	26%	-13%	0	-30%
SMILES	HT1080 IDH1KD tx	HT1080NT lethal	TDP1 cell noCPT	IL-1B inflam inh	DT40 TDP1 CPT
Cc1[nH]n(-c2ccccc2)c(=O)c1/C=C1/C=c2ccccc2=N1	-5%	-1%	21µM*	19	u
COc1cccc(NC(=O)COC(=O)c2ccccc2C(=O)N(C)c2ccccc2)c1	-12%	0%	u	24	-28%
NC(CC(=O)O)c1ccc(Br)cc1 (centres undefined)	-7%	-1%	4%	13	7%
Cc1nn(-c2ccccc2)c(Cl)c1/C=N/NC(=O)c1ccccc1F	-17%	-19%	u	-1	-25%
CCCCCCCCN1C(=O)[C@H](CC(=O)N2CCOCC2)C[C@@]2(C(=O)OC)CC(C)(C)CC=C12	u	u	18µM*	u	21µM*
COc1ccc2sc(-c3ccc(SC)cc3)c(C#CCO)c2c1	u	u	u	7	18µM*
CCNC(=S)/N=C(\N)Nc1nc(C)c2cc(C)ccc2n1	1%	-4%	u	-91*	u
O=c1c([N+](=O)[O-])c(NC2CCCCC2)c2ccccc2n1-c1ccccc1	0%	-2%	u	-1	16µM*
COc1ccc(C(=O)CC(C#N)c2ccc3c(c2)OCO3)cc1OC (centres undefined)	-19%	4%	21µM*	-10	u
CC#CCN1c2ccccc2[C@]23C[C@@H](C(=O)OC)N(C(C)=O)C2=NC(C(=O)OC)=C(C(=O)OC)[C@H]13	6%	-1%	-16%	9	20%
Cc1ccc(C2CN(CCC(N)=O)C(=O)CO2)cc1 (centres undefined)	12%	13%	0%	36	-2%
CCC(C)Sc1ccc(-c2nc3ccccn3c2NCc2ccccc2)cc1OC (centres undefined)	u	u	u	-74*	u
CCOc1cccc(CNc2ccc(O)cc2)c1OCc1ccccc1Cl	u	u	12µM*	-5	13µM*
Cc1ccc(C(=O)N2CC(=O)Nc3ccc(F)cc3C2c2ccccc2)cc1[N+](=O)[O-] (centres undefined)	-21%	-14%	21µM*	0	18µM*
CN(C)c1ncnc2c1ncn2C1CCCO1 (centres undefined)	5%	5%	-15%	-1	1%
CCCCCCCCCCC(C)(C)C(=O)Nc1c(OC)cc(OC)cc1OC	x	x	10µM*	x	10µM*
O=C(c1ccc([N+](=O)[O-])cc1)N(Cc1ccc(Cl)cc1Cl)N1C(=O)CCCC1=O	-10%	-15%[9.24 µM]	-22%	-8	-12%

From PubChem BioAssay
